Experimental data from PubChem BioAssay AID1159580 (chemical genetic matrix, 2015).
Values joined by “and” are separate entries in the source; they are usually repeats but may differ in a detail not shown here. Equal entries are not always repeated. Out of some 5,500 compounds screened, about 2,000 (36%) were called active. Inconclusive results (about 18%) are left out. No stated cut-off is given here; in the data, active means normalized growth mostly below about 0.91 (no sharp cut-off); inconclusive means no clear call, values can overlap the other calls; inactive means mostly above about 0.92. The list shows a part of the results.

Test: chemical genetic growth profiling, strain panel (AID 1159580);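 further: tested at 20 µM; growth read once vehicle control cultures reached saturation at 30 °C; 1 = growth at the plate median or of vehicle wells; lower values mean less growth of the strain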
Conditions: growth OD

Measured: normalized growth

CCN(CC)CCOC(=O)C(c1ccccc1)C1CCCCC1 (configuration not stated)
inactive: S. cerevisiae deletion strains, locus YAL013W, strain DEP1, active compounds read low 1 | S. cerevisiae deletion strains, locus YBR021W, strain FUR4, active compounds read low 1 | S. cerevisiae deletion strains, locus YBR229C, strain ROT2, active compounds read low 1 | S. cerevisiae deletion strains, locus YCL029C, strain bik1, active compounds read low 0.958 | S. cerevisiae deletion strains, locus YDL035C, strain GPR1, active compounds read low 0.999 | S. cerevisiae deletion strains, locus YDL074C, strain BRE1, active compounds read low 0.948 | S. cerevisiae deletion strains, locus YDL101C, strain DUN1, active compounds read low 0.983 | S. cerevisiae deletion strains, locus YDL134C, strain PPH21, active compounds read low 1.01 | S. cerevisiae deletion strains, locus YDL185W, strain tfp1, active compounds read low 0.946 | S. cerevisiae deletion strains, locus YDL192W, strain arf1, active compounds read low 0.971 | S. cerevisiae deletion strains, locus YDR101C, strain arx1, active compounds read low 0.964 | S. cerevisiae deletion strains, locus YDR150W, strain NUM1, active compounds read low 0.989 | S. cerevisiae deletion strains, locus YDR162C, strain NBP2, active compounds read low 0.99 | S. cerevisiae deletion strains, locus YDR318W, strain mcm21, active compounds read low 0.97 | S. cerevisiae deletion strains, locus YDR388W, active compounds read low 0.948 | S. cerevisiae deletion strains, locus YDR502C, strain sam2, active compounds read low 0.998 | S. cerevisiae deletion strains, locus YEL061C, strain CIN8, active compounds read low 0.999 | S. cerevisiae deletion strains, locus YER110C, active compounds read low 0.973 | S. cerevisiae deletion strains, locus YER155C, strain BEM2, active compounds read low 1 | S. cerevisiae deletion strains, locus YER167W, strain BCK2, active compounds read low 1.01 | S. cerevisiae deletion strains, locus YGL078C, strain dbp3, active compounds read low 0.99 | S. cerevisiae deletion strains, locus YGL086W, strain mad1, active compounds read low 1.02 | S. cerevisiae deletion strains, locus YGL248W, strain PDE1, active compounds read low 1.01 | S. cerevisiae deletion strains, locus YGR078C, strain PAC10, active compounds read low 0.966 | S. cerevisiae deletion strains, locus YGR135W, strain pre9, active compounds read low 0.968 | S. cerevisiae deletion strains, locus YGR229C, strain SMI1, active compounds read low 0.972 | S. cerevisiae deletion strains, locus YGR252W, strain gcn5, active compounds read low 1.11 | S. cerevisiae deletion strains, locus YHR030C, strain SLT2, active compounds read low 0.995 and 1.06 | S. cerevisiae deletion strains, locus YHR079C, strain IRE1 (second series), active compounds read low 0.964 | S. cerevisiae deletion strains, locus YHR079C, strain IRE1, active compounds read low 1.04 | S. cerevisiae deletion strains, locus YHR094C, strain hxt1, active compounds read low 0.975 | S. cerevisiae deletion strains, locus YHR129C, strain ARP1, active compounds read low 0.992 | S. cerevisiae deletion strains, locus YHR200W, strain rpn10, active compounds read low 0.975 | S. cerevisiae deletion strains, locus YIL066C, strain RNR3, active compounds read low 0.984 | S. cerevisiae deletion strains, locus YIL073C, strain SPO22, active compounds read low 0.958 | S. cerevisiae deletion strains, locus YIL125W, strain kgd1, active compounds read low 0.986 | S. cerevisiae deletion strains, locus YIR030C, strain dcg1, active compounds read low 0.981 | S. cerevisiae deletion strains, locus YJL095W, strain BCK1, active compounds read low 0.938 and 1.05 | S. cerevisiae deletion strains, locus YJL134W, strain LCB3, active compounds read low 0.998 | S. cerevisiae deletion strains, locus YJL168C, strain set2, active compounds read low 0.966 | S. cerevisiae deletion strains, locus YJL187C, strain SWE1 (second series), active compounds read low 0.969 | S. cerevisiae deletion strains, locus YJR043C, strain POL32, active compounds read low 0.991 | S. cerevisiae deletion strains, locus YJR066W, strain TOR1, active compounds read low 1 | S. cerevisiae deletion strains, locus YJR075W, strain HOC1, active compounds read low 0.954 | S. cerevisiae deletion strains, locus YKL009W, strain mrt4, active compounds read low 0.962 | S. cerevisiae deletion strains, locus YKL068W, active compounds read low 0.978 | S. cerevisiae deletion strains, locus YKL085W, strain MDH1 (second series), active compounds read low 0.97 | S. cerevisiae deletion strains, locus YKL085W, strain MDH1, active compounds read low 0.97 | S. cerevisiae deletion strains, locus YKL190W, strain CNB1, active compounds read low 0.989 | S. cerevisiae deletion strains, locus YKR001C, strain vps1, active compounds read low 0.999 | S. cerevisiae deletion strains, locus YLR039C, strain RIC1, active compounds read low 1.12 | S. cerevisiae deletion strains, locus YLR058C, strain SHM2, active compounds read low 1 | S. cerevisiae deletion strains, locus YLR102C, strain apc9, active compounds read low 0.983 | S. cerevisiae deletion strains, locus YLR113W, strain HOG1, active compounds read low 1.02 | S. cerevisiae deletion strains, locus YLR262C, strain YPT6, active compounds read low 1.12 | S. cerevisiae deletion strains, locus YLR268W, strain sec22, active compounds read low 0.906 | S. cerevisiae deletion strains, locus YLR330W, strain CHS5, active compounds read low 1 | S. cerevisiae deletion strains, locus YLR342W, strain FKS1 (second series), active compounds read low 1.02 | S. cerevisiae deletion strains, locus YLR371W, strain rom2, active compounds read low 0.962 | S. cerevisiae deletion strains, locus YLR418C, strain cdc73, active compounds read low 0.931 | S. cerevisiae deletion strains, locus YML016C, strain PPZ1, active compounds read low 1 | S. cerevisiae deletion strains, locus YML032C, strain rad52, active compounds read low 0.948 | S. cerevisiae deletion strains, locus YML124C, strain tub3, active compounds read low 0.977 | S. cerevisiae deletion strains, locus YMR078C, strain ctf18, active compounds read low 0.949 | S. cerevisiae deletion strains, locus YMR223W, strain ubp8, active compounds read low 1.01 | S. cerevisiae deletion strains, locus YMR263W, strain SAP30, active compounds read low 0.969 | S. cerevisiae deletion strains, locus YMR307W, strain GAS1, active compounds read low 1.23 | S. cerevisiae deletion strains, locus YNL067W, strain RPL9B, active compounds read low 0.965 | S. cerevisiae deletion strains, locus YNL128W, strain TEP1, active compounds read low 0.98 | S. cerevisiae deletion strains, locus YNL153C, strain GIM3, active compounds read low 0.973 | S. cerevisiae deletion strains, locus YNL183C, strain NPR1, active compounds read low 0.983 | S. cerevisiae deletion strains, locus YNL233W, strain BNI4, active compounds read low 0.99 | S. cerevisiae deletion strains, locus YNL250W, strain rad50, active compounds read low 0.992 | S. cerevisiae deletion strains, locus YNL271C, strain bni1, active compounds read low 0.974 | S. cerevisiae deletion strains, locus YNL298W, strain CLA4, active compounds read low 0.969 | S. cerevisiae deletion strains, locus YNL307C, strain MCK1, active compounds read low 0.978 | S. cerevisiae deletion strains, locus YNL322C, strain KRE1, active compounds read low 0.988 | S. cerevisiae deletion strains, locus YNR052C, strain pop2, active compounds read low 0.952 | S. cerevisiae deletion strains, locus YOL006C, strain TOP1, active compounds read low 0.94 | S. cerevisiae deletion strains, locus YOL012C, strain htz1 1.03 | S. cerevisiae deletion strains, locus YOL147C, strain pex11, active compounds read low 0.976 | S. cerevisiae deletion strains, locus YOR061W, strain CKA2, active compounds read low 0.993 | S. cerevisiae deletion strains, locus YOR069W, strain VPS5, active compounds read low 1 | S. cerevisiae deletion strains, locus YOR136W, strain idh2, active compounds read low 0.981 | S. cerevisiae deletion strains, locus YOR144C, strain elg1, active compounds read low 0.981 | S. cerevisiae deletion strains, locus YOR184W, strain ser1, active compounds read low 0.97 | S. cerevisiae deletion strains, locus YOR231W, strain MKK1, active compounds read low 1.04 | S. cerevisiae deletion strains, locus YOR316C, strain cot1, active compounds read low 0.955 | S. cerevisiae deletion strains, locus YPL055C, strain LGE1, active compounds read low 0.959 | S. cerevisiae deletion strains, locus YPL241C, strain CIN2, active compounds read low 1 | S. cerevisiae deletion strains, locus YPL256C, strain CLN2, active compounds read low 1.06 | S. cerevisiae deletion strains, locus YPR119W, strain clb2, active compounds read low 0.964 | S. cerevisiae deletion strains, locus YPR141C, strain kar3, active compounds read low 0.975 | S. cerevisiae deletion strains, locus YPR163C, strain tif3, active compounds read low 0.961 | S. cerevisiae deletion strains, locus YPR167C, strain met16, active compounds read low 0.96 | S. cerevisiae deletion strains, strain wtn01, active compounds read low 0.938 | S. cerevisiae strains, strain wild type, active compounds read low 0.995
